High-throughput results (PubChem BioAssay)
KDM4E inh: inhibitors of human JMJD2E histone demethylase | hit rate 1.6% among 230,000 | AID 2147 | JMJD2E catalytic domain, FDH-coupled NADH fluorescence (FDH is formaldehyde dehydrogenase) | Potency, µM (highest dose often 57.1 µM), without a hit: top-dose activity change, negative = inhibition, most hits filed as inhibitors;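 further: 0% = wells with enzyme and -100% = buffer wells without enzyme; nearly all actives have a fitted effect of over 50% in size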
HTT aggregate: mutant huntingtin aggregation inhibition; PC12 HttQ103-GFP aggregates, Acumen cytometry, 40 h; Potency, µM (highest dose often 46.1 µM), for the others: at the top dose activity change, negative = inhibition, hits mostly inhibitors; hit rate 1.1% among 220,000; active means well fitted curve in the direction sought with a large enough effect; inconclusive means small, poorly fitted or top-dose-only effect, or another doubt; inactive means no such curve, though single readings can be large; an effect the other way counts as inactive or inconclusive; further: on the % scale 0 is the no-effect control and ±100 the full control effect; nearly all actives have a fitted effect of over 60% in size
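PC12/HTTQ103-GFP, ecdysone-inducible; teb 100 nM; cpd qHTS titration; GFP aggregates read on laser cytometer, Ex 488/Em 500-530 nm.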
Lamin A splicing: modulators of lamin A splicing. hit rate 0.01% among 200,000. HeLa LMNA splicing GFP/RFP minigene ratio, 48 h. Potency, µM (doses to about 46.1 µM), for inactives: top-dose ratio change, negative = inhibition, usual class: inhibitors; active means well fitted inhibition curve with a large enough effect in the signal ratio, with a control signal flat, not every such curve was filed as active; inconclusive means small, poorly fitted or top-dose-only effect, or effect the other way, or a change in a side signal; the % refers to the signal ratio; further: on the % scale 0 is the no-effect control and ±100 the full control effect
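S3 HeLa cells stably expressing lamin A-EGFP splicing minigene plus DsRed2, 600 cells/well, 48 h compound exposure at 37C. Laser-scanning cytometry; analysed as GFP (500-530 nm)/RFP (575-640 nm) total intensity ratio; 0.5% DMSO vehicle.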
HPGD inh: inhibitors of human 15-hydroxyprostaglandin dehydrogenase (HPGD) | P15428 | purified HPGD, NADH fluorescence kinetic, PGE2 substrate | Potency, µM, for inactives: top-dose activity change, negative = inhibition, hits mostly inhibitors | hit rate 4.3% among 150,000 | AID 894; further: on the % scale 0 is the no-effect control and ±100 the full control effect
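NADH formation kinetics: reaction with 30 uM PGE2 and 1 mM NAD+ (final), 20 nM enzyme, Tris-HCl pH 8 with Tween 20, after 15 min compound preincubation at room temperature. Fluorescence change, last versus first of five reads.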
ALDH1A1 inh: blocks purified human ALDH1A1 activity; Purified ALDH1A1, NADH fluorescence, propionaldehyde substrate; P00352; hit rate 7.3% among 220,000; Potency, µM (highest dose often 75.3 µM), without a hit: at the top dose activity, negative = inhibition, most hits filed as inhibitors;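 further: plate controls were no enzyme wells and a reference inhibitor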
Target sequence (P00352 whole entry, looked up): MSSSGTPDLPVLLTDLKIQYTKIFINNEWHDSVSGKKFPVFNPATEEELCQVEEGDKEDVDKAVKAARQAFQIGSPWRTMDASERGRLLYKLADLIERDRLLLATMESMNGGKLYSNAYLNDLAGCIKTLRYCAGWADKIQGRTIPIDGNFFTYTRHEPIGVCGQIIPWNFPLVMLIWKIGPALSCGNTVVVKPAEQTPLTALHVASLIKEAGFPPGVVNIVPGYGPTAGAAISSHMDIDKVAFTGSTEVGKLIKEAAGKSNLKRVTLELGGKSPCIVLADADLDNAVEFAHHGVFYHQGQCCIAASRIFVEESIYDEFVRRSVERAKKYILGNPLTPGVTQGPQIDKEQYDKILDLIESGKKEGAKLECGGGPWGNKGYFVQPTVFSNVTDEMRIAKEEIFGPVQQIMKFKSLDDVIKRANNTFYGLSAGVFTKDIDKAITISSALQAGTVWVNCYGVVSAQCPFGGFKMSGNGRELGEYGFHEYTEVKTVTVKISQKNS
HTT ATP protect: protects HTT-Q103 PC12 cells, measured by ATP. PC12 HTT-Q103 induced, cytoprotection, ATP luminescence, 40 h. AID 1471. Potency, µM (top dose mostly 56.4 µM), for inactives: cytoprotection (ATP increase), most hits filed as activators. hit rate 0.14% among 230,000; active means well fitted curve in the direction sought with a large enough effect; inconclusive means small, poorly fitted or top-dose-only effect, or another doubt; inactive means no such curve, though single readings can be large; an effect the other way counts as inactive or inconclusive; further: % of control where 0% means no effect; nearly all actives have a fitted effect of over 45% in size
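Readout: ATPlite luminescence (ATP level). Model: stable PC12, inducible Htt exon1 Q103-GFP. Inducer: tebufenozide, 100 nM final. Compounds: dose series. No G418 in medium.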
Active calls of the source: *; [ ] = another dose, or the depositor's remark. An excerpt weighted towards active compounds, which were near 9.2% of everything screened. Unless noted, the call rests on the fitted dose curve; in most records, active means well fitted inhibition curve with a large enough effect (not every such curve was filed as active); inconclusive means small, poorly fitted or top-dose-only effect, or another doubt; inactive means no such curve, though single readings can be large or run the other way. Potency means the concentration at half of the fitted maximal effect.

`COc1ccc(C(=O)NCc2ccccc2OC)c(OC)c1` gave KDM4E inh 1%, HTT aggregate inconclusive, Lamin A splicing -6%, HPGD inh 28µM*, ALDH1A1 inh inconclusive and HTT ATP protect -11%[10 µM].
O=C1Nc2ccccc2S/C1=C/c1cccs1 was read as KDM4E inh 5%, HTT aggregate inconclusive and HTT ATP protect 33%[10 µM].
For COc1ccc(CCn2c(=S)[nH]c3cc(C(=O)NCc4ccco4)ccc3c2=O)cc1OC the results were KDM4E inh -4%, HTT aggregate 16%, Lamin A splicing 9%, HPGD inh inconclusive, ALDH1A1 inh 0.05µM* and HTT ATP protect -48%.
N#CC1=C(N)NC(SCC(=O)Nc2ccccc2)=C(C#N)C12CCCC2 was read as KDM4E inh -13%, HTT aggregate 6%, Lamin A splicing -7%, HPGD inh 18µM*, ALDH1A1 inh 4.5µM* and HTT ATP protect -10%.
`CN(C)c1ccc(C=NCC2COc3ccccc3O2)cc1` (configuration not stated) gave KDM4E inh -4%, HTT aggregate -9%[9.22 µM], Lamin A splicing 1%[46 µM], ALDH1A1 inh 0.56µM* and HTT ATP protect 4%[10 µM].
Screening CSC(=NNC(=O)c1ccc(O)cc1)SC returned KDM4E inh -2%, HTT aggregate -4%, Lamin A splicing 12%, HPGD inh 16µM*, ALDH1A1 inh -9% and HTT ATP protect 2%.
`CCn1c(=N)n(CC(=O)C23CC4CC(CC(C4)C2)C3)c2ccccc21` gave KDM4E inh inconclusive, HTT aggregate -32%, Lamin A splicing inconclusive, HPGD inh inconclusive, ALDH1A1 inh 22µM* and HTT ATP protect -7%[0.074 µM].
Screening O=C(COc1ccccc1C(=O)N/N=C\c1ccc(O)c(O)c1)N/N=C/c1ccc(O)c(O)c1 returned KDM4E inh 13µM*, HTT aggregate -18%, Lamin A splicing 11%, HPGD inh -30%, ALDH1A1 inh 2% and HTT ATP protect -22%.
`O=C(CN1C(=O)C2C3C=CC(C4CC34)C2C1=O)OCC(=O)c1ccccc1` (configuration not stated) gave KDM4E inh -3%, HTT aggregate -1%, Lamin A splicing 17%, HPGD inh inconclusive and ALDH1A1 inh -11%.
COc1ccccc1CNc1nc(-c2ccc3c(c2)OCO3)nc2ccccc12 was read as Lamin A splicing inconclusive, ALDH1A1 inh -10% and HTT ATP protect -101%.
`Cc1nc2sc(C(N)=O)c(N)c2c2c1CCCC2` gave KDM4E inh inconclusive, HTT aggregate 1.8µM* and HTT ATP protect -13%[10 µM].
`Cc1ccc(C(=O)Oc2oc(-c3ccccc3)nc2C=Nc2ccc(N(C)C)cc2)cc1` gave KDM4E inh -13%, HTT aggregate 10%, Lamin A splicing -3%, HPGD inh -22%, ALDH1A1 inh inconclusive and HTT ATP protect -57%[10 µM].
Screening Cc1cccc(-n2ncc3c(N4CCC(C)CC4)ncnc32)c1 returned KDM4E inh -11%, HTT aggregate -16%, Lamin A splicing -11%, HPGD inh 28µM*, ALDH1A1 inh 14µM* and HTT ATP protect -54%.
For CNc1ccccc(-c2ccc3cc4c(cc3n2)OCO4)c1=O the results were KDM4E inh inconclusive, HTT aggregate 25%, Lamin A splicing -1%, HPGD inh -3% and ALDH1A1 inh inconclusive.
For Cc1ccc(NC(=S)NCCSc2ccc(Cl)cc2)c(C)c1 the results were KDM4E inh -5%, HTT aggregate 6%, Lamin A splicing inconclusive, HPGD inh -21%, ALDH1A1 inh inconclusive and HTT ATP protect 1.8µM*.
For CCc1nnc(NC(=O)CSc2nnc(-c3ccc(NS(=O)(=O)c4ccccc4)cc3)o2)s1 the results were KDM4E inh -7%, HTT aggregate 21%, Lamin A splicing 3%, HPGD inh 14µM*, ALDH1A1 inh -11% and HTT ATP protect -5%[10 µM].
Screening COc1ccccc1/C=C1\NC(=S)N(CC2CCCO2)C1=O (configuration not stated) returned KDM4E inh 3%, HTT aggregate -8%, Lamin A splicing 17%, HPGD inh 28µM*, ALDH1A1 inh 0.5µM* and HTT ATP protect -1%.
`CCNc1ncc2nc(CCc3ccccc3)c(=O)n(CCC#N)c2n1` gave Lamin A splicing -15%, ALDH1A1 inh inconclusive and HTT ATP protect -19%.
COc1ccc(OC)c2sc(N3CCc4ccccc4C3)nc12 was read as KDM4E inh -11%, HTT aggregate -9%, Lamin A splicing -22%[46 µM], ALDH1A1 inh inconclusive and HTT ATP protect -64%.
`O=C(COCc1cc(-c2ccc(F)cc2)on1)Nc1cccc(Cl)c1Cl` gave Lamin A splicing 1%[46 µM].
For CCN1C(=O)S/C(=C/c2ccc(Sc3nc4ccccc4[nH]3)o2)C1=O the results were KDM4E inh -6%, HTT aggregate -22%, Lamin A splicing inconclusive, HPGD inh 13µM*, ALDH1A1 inh 9% and HTT ATP protect 15%[10 µM].
Screening CC(=O)OCc1ccco1 returned HPGD inh -8%, ALDH1A1 inh 22µM* and HTT ATP protect -15%.
`CNC(=S)Nc1sc2c(c1C(=O)OC)CCC2` gave KDM4E inh inconclusive, HTT aggregate -18%, ALDH1A1 inh inconclusive and HTT ATP protect -25%.
CCOc1cc(S(=O)(=O)N2CCN(CC)CC2)ccc1Cl was read as KDM4E inh -22%, HTT aggregate -15%, Lamin A splicing 2%, HPGD inh -8%, ALDH1A1 inh -2% and HTT ATP protect 2%.
For CC1CCC2(CC1)NC(=S)N(c1ccccc1)N2 (configuration not stated) the results were KDM4E inh inconclusive, HTT aggregate 11%, Lamin A splicing inconclusive, HPGD inh -4%, ALDH1A1 inh 16µM* and HTT ATP protect -11%[10 µM].
